In PubChem BioAssay (NCATS):
Records with an inconclusive call do not appear. Active and inactive are the calls of the source. Calls come from the whole dose curve; as a rule, active = well fitted inhibition curve with a large enough effect; inconclusive = small, poorly fitted or top-dose-only effect; inactive = no such curve, though single readings can be large or run the other way.

Assay: qHTS assay for measurement of the activity of small molecule inhibitors on Zika virus induced Caspase-3 activity in human iPSC derived neural progenitor cells (hNPCs) (AID 1224857); note: % of control where 0% means no effect; nearly all actives have a fitted effect of over 65% in size
Settings: hNPCs ZIKV-induced caspase-3/7, Caspase-Glo luminescence, 6 h; series mostly up to 45.7 µM; activity change, negative = inhibition: at the top concentration
Description: National Center for Advancing Translational Sciences [NCATS]
Johns Hopkins University School of Medicine
Increase in the Caspase-3 activity indicates an activation of apoptosis cell death pathway caused by Zika virus infection in certain types of neuronal cells including human neural progenitor cells (hNPCs), astrocytes, and astrocytoma cell line (SNB-19). This cell-based caspase-3 activity assay measures the increased caspase-3 activity in the human iPSC derived neural progenitor cells (hNPCs) after a 6-hour Zika virus infection with a luminescence readout. A decrease in the luminescence signal in this assay by small molecule treatment indicates an inhibitory effect of that small molecule on the Zika virus induced caspase-3 activity that may correlate with its effect on reduction of Zika virus caused cell death.
The medium for hNPCs consists of DMEM/F12, N2 supplement (ThermoFisher, Cat.# 17502048), NEAA (ThermoFisher, Cat. # 11140050), 2 ug/ml heparin, 2 uM cyclopamine, and B27 (ThermoFisher, Cat. # 17504044). A Caspase-Glo 3/7 assay kit (catalog number G8092; Promega, Madison, WI) was used to detect caspase-3 activity induced by Zika virus infection in human cells. The reagent mixture was reconstituted as described in the protocol from the manufacturer. Polystyrene tissue culture treated and PDL coated white plates were obtained from Greiner Bio-One (Monroe, NC). Cells were seeded in 384- or 1536-well assay plates and cultured at 37 C with 5% CO2 for 16 to 20 hours. The typical cell seeding density in the 1536-well plate assay is 350 cells/well in 3 ul medium for hNPCs in tissue culture treated plates. Compounds were added to cells and incubated for one hour before addition of ZIKV solution to cells (2 FFU/cell). After incubation at 37 C with 5% CO2 for 6 hours, the reagent mixture of Caspase-Glo 3/7 assay kit was added to each well, followed by incubation at room temperature for 30 minutes. The luminescence intensity of the assay plates was measured using a ViewLux plate reader (PerkinElmer). Data were normalized by using the cell-containing wells without ZIKV as a negative control (0% induction of caspase 3/7 activity) and wells containing ZIKV infected cells (Caspase-3 activity induced) as a positive control (100% induction of caspase 3 activity). The percentage inhibitions of the increased Caspase-3 activity by small molecule inhibitors were then calculated.

Compound	activity change, negative = inhibition	Potency
COP(=O)(OC)OC=C(Cl)Cl	15.2% (inactive)	–
CC(C)(C)OC(=O)c1ncn2c1[C@@H]1CCCN1C(=O)c1c(Br)cccc1-2	-11.7% (inactive)	–
O=C(CCCN1CCC(n2c(=O)[nH]c3ccccc32)CC1)c1ccc(F)cc1	-5.22% (inactive)	–
CC(C)NCC(O)c1ccc(N)c(C#N)c1 (stereo not given)	-1.08% (inactive)	–
Nc1ccc(Cl)cc1C(=O)c1ccccc1F	18.6% (inactive)	–
C[C@]12CC[C@H]3[C@@H](CC=C4C[C@@H](O)CC[C@@]43C)[C@@H]1CC[C@@H]2O	-2.65% (inactive)	–
O=C(NC(=O)c1c(F)cccc1F)Nc1cc(Cl)c(OC(F)(F)C(F)C(F)(F)F)cc1Cl (stereo not given)	17.7% (inactive)	–
O=C(O)Cc1ccccc1	13.8% (inactive)	–
CCNc1nc(Cl)nc(NCC)n1	-3.91% (inactive)	–
Clc1ccc(CO/N=C(\Cn2ccnc2)c2ccc(Cl)cc2Cl)c(Cl)c1	65.6% (inactive)	–
CCOP(=S)(OCC)O/N=C(\C#N)c1ccccc1	5.08% (inactive)	–
C#C[C@]1(O)CC[C@H]2[C@@H]3CCC4=CC(=O)CCC4=C3C=C[C@@]21CC	-2.48% (inactive)	–
Sc1ccccc1Cl	-5.57% (inactive)	–
CN1CCC(N(Cc2ccccc2)c2ccccc2)CC1	-1.5% (inactive)	–
CC[C@]1(O)CC[C@H]2[C@@H]3CCC4=CCCC[C@@H]4[C@H]3CC[C@@]21C	-1.83% (inactive)	–
CCN(CC)C(C)C(=O)c1ccccc1 (stereo not given)	5.66% (inactive)	–
CNC(=O)NC(O)C(Cl)(Cl)Cl (stereo not given)	7.17% (inactive)	–
O=C1NCN(c2ccccc2)C12CCN(CCCOc1ccc(F)cc1)CC2	21.7% (inactive)	–
Oc1ccc2[nH]cc(CCCCN3CC=C(c4ccccc4)CC3)c2c1	10.3% (inactive)	–
CCOC(=O)C1(c2ccccc2)CCN(CCc2ccc(N)cc2)CC1	-1.08% (inactive)	–

Compound	activity change, negative = inhibition	Potency
CCc1ccc(C2CCNCC2)cc1	-1.19% (inactive)	–
CCC1(CC)C(=O)NC(=O)NC1=O	-2.81% (inactive)	–
CN1C2CCC(C)(C)C1CC(OC(=O)C(O)(c1cccs1)c1cccs1)C2 (stereo not given)	-8.25% (inactive)	–
CC1=C2[C@H]3OC(=O)[C@@H](C)[C@@H]3CC[C@@]2(C)C=CC1=O	-0.0608% (inactive)	–
COc1ccc2c3c1O[C@H]1[C@@H](O)C=C[C@H]4[C@@H](C2)N(C)CC[C@@]341	17.2% [at 92.8 µM] (inactive)	–
C[C@@H]1O[C@@H](O[C@@H]2C=C3CC[C@@H]4[C@H](CC[C@]5(C)[C@@H](c6ccc(=O)oc6)CC[C@]45O)[C@@]3(C)CC2)[C@H](O)[C@H](O)[C@H]1O	-0.478% (inactive)	–
CC(C)=C[C@@H]1[C@@H](C(=O)OCc2coc(Cc3ccccc3)c2)C1(C)C	4.73% (inactive)	–
c1ccc2c(c1)Sc1ccccc1N2CC1CN2CCC1CC2 (stereo not given)	-4.56% (inactive)	–
COc1ccc(C(=O)N2CCCC2=O)cc1	–	inactive
CCCC(C)C1(CC)C(=O)N=C(S)NC1=O (stereo not given)	-11.6% (inactive)	–
O=C(CCl)c1ccc(Cl)cc1Cl	-14.3% (inactive)	–
CCC1(c2cccc(O)c2)CCCCN(C)C1 (stereo not given)	-0.577% (inactive)	–
CCOC(=O)NC(C)(C)Cc1ccc(Cl)cc1	16% (inactive)	–
CCN(Cc1ccc(Cl)nc1)/C(=C/[N+](=O)[O-])NC	-26% (inactive)	–
CCN1CCCC1CNC(=O)C(O)(c1ccccc1)c1ccccc1 (stereo not given)	33.6% (inactive)	–
CN1C(=O)[C@@H](NC(=O)c2cc3ccccc3[nH]2)N=C(c2ccccc2)c2ccccc21	-13.4% (inactive)	–
COc1ccc2[nH]cc(CCN(C(C)C)C(C)C)c2c1	22.8% [at 92.8 µM] (inactive)	–
CCC(OC(C)=O)C(CC(C)NC)(c1ccccc1)c1ccccc1 (stereo not given)	24.7% [at 92.8 µM] (inactive)	–
CC(=O)OC1(c2ccccc2)CCN(CCc2ccccc2)CC1	-15% [at 92.8 µM] (inactive)	–
COP(=S)(OC)Oc1ccc(Sc2ccc(OP(=S)(OC)OC)cc2)cc1	-13.1% (inactive)	–
